Reference: ChEMBL document CHEMBL5308504, “Tm Shift (DSF) assay results for EUbOPEN Chemogenomics Library” (2023)
Values joined by “and” are separate entries in the source; they are usually repeats but may differ in a detail not shown here. Identical values can stand only once.

Key:
Settings in all cases: Compound concentration 20.0 uM, Protein concentration 2.0 uM, Result type QC Liability
[1] = target: Tyrosine-protein kinase ABL1 (Homo sapiens) (UniProt P00519)
[2] = target: Cyclin-dependent kinase 2 (Homo sapiens) (UniProt P24941)
[3] = target: Casein kinase I isoform delta (Homo sapiens) (UniProt P48730)
Sequence of Casein kinase I isoform delta (Homo sapiens) (P48730 whole entry, looked up, canonical isoform): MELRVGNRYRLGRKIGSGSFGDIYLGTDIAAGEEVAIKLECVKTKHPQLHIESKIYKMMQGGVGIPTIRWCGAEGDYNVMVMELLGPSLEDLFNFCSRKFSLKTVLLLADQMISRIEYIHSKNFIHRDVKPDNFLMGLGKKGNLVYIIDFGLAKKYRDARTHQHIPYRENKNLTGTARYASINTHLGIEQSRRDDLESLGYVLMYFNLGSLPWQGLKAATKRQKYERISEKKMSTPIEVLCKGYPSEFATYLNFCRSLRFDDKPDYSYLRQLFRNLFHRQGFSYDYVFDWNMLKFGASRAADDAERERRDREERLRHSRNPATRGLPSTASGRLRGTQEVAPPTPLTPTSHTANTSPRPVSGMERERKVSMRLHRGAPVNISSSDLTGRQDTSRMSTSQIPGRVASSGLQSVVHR

[4] = target: Glycogen synthase kinase-3 beta (Homo sapiens) (UniProt P49841)
Sequence of Glycogen synthase kinase-3 beta (Homo sapiens) (P49841 whole entry, looked up): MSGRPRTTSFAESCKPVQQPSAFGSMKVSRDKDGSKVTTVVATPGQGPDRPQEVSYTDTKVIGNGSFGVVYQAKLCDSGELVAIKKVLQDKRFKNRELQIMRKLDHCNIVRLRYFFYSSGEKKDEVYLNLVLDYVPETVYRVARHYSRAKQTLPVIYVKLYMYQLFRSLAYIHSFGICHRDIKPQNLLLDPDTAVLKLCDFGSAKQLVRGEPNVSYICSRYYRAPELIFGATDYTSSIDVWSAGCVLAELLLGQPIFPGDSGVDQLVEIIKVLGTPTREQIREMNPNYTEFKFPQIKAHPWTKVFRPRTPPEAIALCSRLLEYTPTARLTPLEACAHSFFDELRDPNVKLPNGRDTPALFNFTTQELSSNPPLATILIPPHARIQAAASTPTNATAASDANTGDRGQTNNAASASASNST

[5] = target: Mitogen-activated protein kinase 1 (Homo sapiens) (UniProt P28482)
Sequence of Mitogen-activated protein kinase 1 (Homo sapiens) (P28482 whole entry): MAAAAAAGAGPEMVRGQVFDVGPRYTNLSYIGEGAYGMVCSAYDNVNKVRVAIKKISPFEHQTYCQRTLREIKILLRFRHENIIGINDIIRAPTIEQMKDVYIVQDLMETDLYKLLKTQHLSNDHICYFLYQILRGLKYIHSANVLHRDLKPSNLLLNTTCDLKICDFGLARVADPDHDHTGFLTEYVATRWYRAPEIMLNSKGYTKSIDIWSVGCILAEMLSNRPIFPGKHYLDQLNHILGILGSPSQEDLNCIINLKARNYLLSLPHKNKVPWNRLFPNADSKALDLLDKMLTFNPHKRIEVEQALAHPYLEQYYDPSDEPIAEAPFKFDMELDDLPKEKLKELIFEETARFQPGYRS

[6] = target: T1, Aurora kinase A (Homo sapiens) (UniProt O14965)
T1 sequence (whole entry): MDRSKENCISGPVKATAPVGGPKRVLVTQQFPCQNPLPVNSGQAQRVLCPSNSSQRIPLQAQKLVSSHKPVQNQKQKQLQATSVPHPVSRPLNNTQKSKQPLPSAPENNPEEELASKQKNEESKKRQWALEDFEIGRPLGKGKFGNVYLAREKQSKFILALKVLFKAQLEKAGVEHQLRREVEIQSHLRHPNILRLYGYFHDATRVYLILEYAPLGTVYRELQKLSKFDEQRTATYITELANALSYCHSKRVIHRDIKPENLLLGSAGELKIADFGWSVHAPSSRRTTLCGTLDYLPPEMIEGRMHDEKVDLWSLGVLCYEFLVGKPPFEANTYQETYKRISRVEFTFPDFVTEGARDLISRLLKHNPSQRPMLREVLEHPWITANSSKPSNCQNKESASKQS

Sequence of Tyrosine-protein kinase ABL1 (Homo sapiens) (P00519 whole entry): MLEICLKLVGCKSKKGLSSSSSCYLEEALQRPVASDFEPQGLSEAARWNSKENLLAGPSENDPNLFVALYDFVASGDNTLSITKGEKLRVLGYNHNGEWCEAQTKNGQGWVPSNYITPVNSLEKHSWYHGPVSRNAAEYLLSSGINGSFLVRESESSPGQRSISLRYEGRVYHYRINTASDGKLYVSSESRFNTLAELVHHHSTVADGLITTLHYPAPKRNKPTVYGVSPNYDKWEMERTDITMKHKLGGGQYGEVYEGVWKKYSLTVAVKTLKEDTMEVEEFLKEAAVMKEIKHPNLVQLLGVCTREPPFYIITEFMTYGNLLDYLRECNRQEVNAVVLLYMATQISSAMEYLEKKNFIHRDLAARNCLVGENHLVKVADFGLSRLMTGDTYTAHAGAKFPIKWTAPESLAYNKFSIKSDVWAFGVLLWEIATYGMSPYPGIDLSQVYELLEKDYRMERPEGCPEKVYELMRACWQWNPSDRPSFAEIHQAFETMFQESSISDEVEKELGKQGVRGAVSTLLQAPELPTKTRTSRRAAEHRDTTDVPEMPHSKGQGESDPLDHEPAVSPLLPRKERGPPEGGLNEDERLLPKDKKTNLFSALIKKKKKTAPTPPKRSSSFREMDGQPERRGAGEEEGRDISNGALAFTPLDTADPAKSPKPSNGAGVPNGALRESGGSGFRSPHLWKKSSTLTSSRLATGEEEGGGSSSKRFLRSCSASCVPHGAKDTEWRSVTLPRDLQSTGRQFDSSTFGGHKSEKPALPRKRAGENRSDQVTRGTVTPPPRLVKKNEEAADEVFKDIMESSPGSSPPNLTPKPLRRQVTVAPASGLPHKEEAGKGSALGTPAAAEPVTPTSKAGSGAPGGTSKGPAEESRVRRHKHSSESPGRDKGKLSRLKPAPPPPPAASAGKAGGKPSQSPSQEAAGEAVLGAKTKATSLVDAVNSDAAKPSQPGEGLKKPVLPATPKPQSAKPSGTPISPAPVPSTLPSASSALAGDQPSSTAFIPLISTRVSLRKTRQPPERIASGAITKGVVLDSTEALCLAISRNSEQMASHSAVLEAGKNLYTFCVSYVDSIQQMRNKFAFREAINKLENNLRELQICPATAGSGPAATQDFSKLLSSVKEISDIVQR

Cn1cc(-n2cnc3c(NCc4nc5cc(Cl)c(Cl)cc5[nH]4)nc(N4CCOCC4)nc32)cn1
ΔTm [1]: -0.15 °C
ΔTm [2]: 0.06 °C
ΔTm [3]: -0.03 °C
ΔTm [4]: 2.12 °C
ΔTm [5]: -0.02 °C
ΔTm [6]: 0.53 °C

Cc1cc(CN)cc(C)c1-c1ncn(C)c1-c1cncn1C
ΔTm [1]: 0.16 °C
ΔTm [2]: -0.16 °C
ΔTm [3]: 0.37 °C
ΔTm [4]: 0.19 °C
ΔTm [5]: 0.11 °C
ΔTm [6]: -0.37 °C

NCc1ccc(OCCCc2sc(-c3ccc4c(c3)/C(=N/Nc3nc5ccccc5s3)CCC4)nc2C(=O)O)cc1
ΔTm [1]: 0.43 °C
ΔTm [2]: 0.49 °C
ΔTm [3]: -0.37 °C
ΔTm [4]: -0.12 °C
ΔTm [5]: -0.02 °C
ΔTm [6]: 1.25 °C

CNCc1ccc(-c2cc(-c3nc(-c4ccc(S(=O)(=O)C(C)C)cc4)cnc3N)on2)cc1
ΔTm [1]: 4.85 °C
ΔTm [2]: -0.24 °C
ΔTm [3]: -0.18 °C
ΔTm [4]: 9.94 °C
ΔTm [5]: -0.07 °C
ΔTm [6]: 2.41 °C

CN(C)C(=O)c1cc2cnc(Nc3ccc(N4CCN(CCCCNC(=O)COc5cccc6c5C(=O)N(C5CCC(=O)NC5=O)C6=O)CC4)cn3)nc2n1C1CCCC1 (stereo not given)
ΔTm [1]: 0.61 °C
ΔTm [2]: 0.81 °C
ΔTm [3]: -0.24 °C
ΔTm [4]: -0.75 °C
ΔTm [5]: 0.11 °C
ΔTm [6]: 4.38 °C

CC(C)N(C(=O)C1CCOCC1)c1cc(F)c(Oc2ncc(Cn3nccn3)cc2C(F)(F)F)cc1C(=O)O
ΔTm [1]: -0.75 °C
ΔTm [2]: 0.2 °C
ΔTm [3]: 0.07 °C
ΔTm [4]: -0.83 °C
ΔTm [5]: -0.07 °C
ΔTm [6]: -0.1 °C

COc1cc(-c2cc3ncccc3c(O[C@H](C)[C@H]3CNC(=O)C3)n2)cc(OC)c1OC
ΔTm [1]: 3.69 °C and 3.1 °C
ΔTm [2]: 0.94 °C
ΔTm [3]: 3.55 °C and 2.97 °C
ΔTm [4]: -0.33 °C and -0.99 °C
ΔTm [5]: 1.84 °C and 1.51 °C
ΔTm [6]: 9.58 °C and 8.08 °C

COc1ccc(Br)cc1S(=O)(=O)NC(=O)/C=C/c1cc(Cl)ccc1Cc1ccc2ccccc2c1
ΔTm [1]: -0.6 °C
ΔTm [2]: -1.22 °C
ΔTm [3]: -6.17 °C
ΔTm [4]: -2.44 °C
ΔTm [5]: -4.21 °C
ΔTm [6]: -3.37 °C

CCCCCCCN(CCc1ccc(SC(C)(C)C(=O)O)cc1)C(=O)Nc1ccc(F)cc1F
ΔTm [1]: 0.48 °C
ΔTm [2]: 0 °C
ΔTm [3]: 0.48 °C
ΔTm [4]: -1.12 °C
ΔTm [5]: -0.08 °C
ΔTm [6]: -1.93 °C

N#Cc1ccc(COc2ccc(Br)cc2CNCCO)cn1
ΔTm [1]: 0.3 °C
ΔTm [2]: 0.22 °C
ΔTm [3]: 0.13 °C
ΔTm [4]: -0.56 °C
ΔTm [5]: 0.45 °C
ΔTm [6]: -1 °C

CNC(=O)c1ccc(C)c(-n2c(C)cc(OCc3ccc(F)cc3F)c(Br)c2=O)c1
ΔTm [1]: -0.5 °C
ΔTm [2]: -0.88 °C
ΔTm [3]: -0.45 °C
ΔTm [4]: -1.44 °C
ΔTm [5]: -0.46 °C
ΔTm [6]: -1.48 °C

Cc1cn([C@@H](C)CC#N)c(=O)c2cc(Cn3nc(C(F)F)cc3Cl)nn12
ΔTm [1]: 0.12 °C
ΔTm [2]: -0.57 °C
ΔTm [3]: -0.18 °C
ΔTm [4]: -0.66 °C
ΔTm [5]: 0.18 °C
ΔTm [6]: -0.51 °C

OC(c1ccc(-c2ccc(CN3CCN(Cc4ccncc4)CC3)cc2)c(F)c1)(C(F)(F)F)C(F)(F)F
ΔTm [1]: -0.1 °C
ΔTm [2]: 0.64 °C
ΔTm [3]: -0.18 °C
ΔTm [4]: -0.86 °C
ΔTm [5]: 0.02 °C
ΔTm [6]: -1.1 °C

COc1cc(F)ccc1-c1ncnc(Nc2cccc(C[S@](C)(=N)=O)c2)n1
ΔTm [1]: 2.58 °C
ΔTm [2]: 3.09 °C
ΔTm [3]: 0.27 °C
ΔTm [4]: 10.1 °C
ΔTm [5]: 0.36 °C
ΔTm [6]: 3.39 °C

CC(C)(C#Cc1ccc(NC(=O)COc2ccccc2C(=O)c2ccccc2)c(Cl)c1)C(=O)O
ΔTm [1]: 0.32 °C
ΔTm [2]: -1.47 °C
ΔTm [3]: -0.18 °C
ΔTm [4]: 0 °C
ΔTm [5]: -0.94 °C
ΔTm [6]: 0.27 °C

O=C(NCCS(=O)(=O)c1ccc(C(F)(F)F)cn1)c1ccc(Cl)cc1
ΔTm [1]: 0 °C
ΔTm [2]: 0.73 °C
ΔTm [3]: 0.23 °C
ΔTm [4]: -1.08 °C
ΔTm [5]: 0.3 °C
ΔTm [6]: -0.52 °C

CN1CCN(C(=O)c2ccc(N(C)c3ncc(C(F)(F)F)c(N[C@@H]4CCC[C@@H]4C(N)=O)n3)cc2)CC1
ΔTm [1]: -0.2 °C
ΔTm [2]: 0.48 °C
ΔTm [3]: 0.31 °C
ΔTm [4]: 0.51 °C
ΔTm [5]: 0.25 °C
ΔTm [6]: -0.13 °C

Cc1c(-c2c(F)cc(C(N)=O)c3[nH]c4c(c23)CC[C@H](C(C)(C)O)C4)cccc1-n1c(=O)c2cccc(F)c2n(C)c1=O
ΔTm [1]: 3.83 °C
ΔTm [2]: 0.48 °C
ΔTm [3]: 0.11 °C
ΔTm [4]: 0.79 °C
ΔTm [5]: -0.33 °C
ΔTm [6]: 10.9 °C

C=CC1C[C@]1(NC(=O)[C@@H]1C[C@@H](Oc2cc(-c3csc(NC(=O)C(C)C)n3)nc3c(Br)c(OC)ccc23)CN1C(=O)[C@@H](NC(=O)OC1CCCC1)C(C)(C)C)C(=O)O (stereo not given in full)
ΔTm [1]: 0.33 °C
ΔTm [2]: 0.56 °C
ΔTm [3]: 0 °C
ΔTm [4]: -2.17 °C
ΔTm [5]: -1.13 °C
ΔTm [6]: 0.81 °C

CSc1nc2c(c(=O)n(C)c(=O)n2C)n1C
ΔTm [1]: 0.1 °C
ΔTm [2]: 0.27 °C
ΔTm [3]: 0.33 °C
ΔTm [4]: -0.85 °C
ΔTm [5]: 0.33 °C
ΔTm [6]: -0.13 °C

COCc1c(-c2cc3cc(C)cc(OC)c3s2)c2c(N)ncnn2c1CN[C@@H]1CCNC1=O
ΔTm [1]: 2.45 °C
ΔTm [2]: 0.59 °C
ΔTm [3]: 0.29 °C
ΔTm [4]: -0.7 °C
ΔTm [5]: 0.28 °C
ΔTm [6]: 3.49 °C

C[C@H](CCC(=O)O)[C@H]1CC[C@H]2[C@@H]3CC[C@@H]4C[C@H](O)CC[C@]4(C)[C@H]3C[C@H](O)[C@]12C
ΔTm [1]: -0.07 °C
ΔTm [2]: 0.15 °C
ΔTm [3]: 0.54 °C
ΔTm [4]: -0.7 °C
ΔTm [5]: 0.2 °C
ΔTm [6]: -0.62 °C

CC(C)c1nc2c(c3c1[C@@H](c1ccc(C(F)(F)F)cc1)OC31CCOCC1)[C@@H](O)CC(C)(C)C2
ΔTm [1]: -0.41 °C
ΔTm [2]: 0.52 °C
ΔTm [3]: 0.25 °C
ΔTm [4]: -1.28 °C
ΔTm [5]: -0.13 °C
ΔTm [6]: -0.38 °C

COc1cc(F)ccc1-c1cc(Nc2cc(CS(C)(=N)=O)ccn2)ncc1F (stereo not given)
ΔTm [1]: 5.35 °C
ΔTm [2]: 5.7 °C
ΔTm [3]: 1.19 °C
ΔTm [4]: 11 °C
ΔTm [5]: 0.27 °C
ΔTm [6]: 6.53 °C

CN1CCCN(C(=O)c2cccc(-c3ccc(/C=C4/C(=O)Nc5ccc(Cl)cc54)o3)c2)CC1
ΔTm [1]: 1.94 °C
ΔTm [2]: 2.38 °C
ΔTm [3]: 2.04 °C
ΔTm [4]: 5.85 °C
ΔTm [5]: -0.12 °C
ΔTm [6]: 1.88 °C
